# aSyn 5UTR inh = MLPCN primary screen, SNCA 5' untranslated region; inhibition, % (tested at 7.5 µM); alpha-synuclein 5'UTR reporter, inhibitor activity; 0.82% of 300,000 active; AID 1813, 2009; in the data active means inhibition above about 60%;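 further: H4 neuroglioblastoma cells stably carrying SNCA 5'UTR luciferase fusion; 0% = DMSO wells and 100% = positive control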
# BaF3 tox = parental Ba/F3 cell viability inhibition, counter-screen for JAK2V617F inhibitor project, murine pro-B, CellTiter-Glo luminescence; CellTiter-Glo ATP luminescence; inhibition, % at 5.6 µM; 1.1% of 220,000 active; AID 1486, 2009;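 active means inhibition above a per-campaign cutoff, the mean inhibition of all tested compounds plus 3 SD, cut at about 27% in these data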;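 further: 0% = DMSO wells and 100% = JAK Inhibitor I control wells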
# Ba/F3 V617F tox = reduced viability of JAK2V617F-dependent Ba/F3 cells, primary screen, JAK2V617F inhibitor project, cell-based, Ba/F3 EpoR-JAK2V617F, luminescence. ATP luminescence. 1.1% of 220,000 active. AID 1446, 2008. inhibition, % at 5.6 µM;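 active means inhibition above the campaign mean plus 3 SD over all tested compounds, cut at about 24% in these data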;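 further: cytokine-independent growth of Ba/F3 cells driven by EpoR plus mutant JAK2; 0% = DMSO-treated cells and 100% = JAK inhibitor I control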
# IEC-6 cytotox = cytotoxicity in IEC-6 intestinal epithelial cells, primary screen, cytotoxicity control for KLF5 inhibitor project, cell-based, luminescence; IEC-6 cytotoxicity, luminescence viability; inhibition, % at 5 µM; 0.78% of 290,000 active; AID 1825, 2009; in the data active means inhibition above about 22%;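 further: 0% = plate median of test compound wells and 100% = cytotoxic reference compound wells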
# KLF5 inhibitor = KLF5 expression inhibitors, primary screen, DLD-1 cells, luminescence. DLD-1 KLF5 promoter-luciferase reporter. inhibition, % at 5 µM. 0.23% of 290,000 active. AID 1700, 2009;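 active means inhibition above a per-plate limit of that plate's mean compound inhibition plus 3 SD, cut at about 60% in these data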;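 further: 0% = DMSO wells and 100% = LY294002 at 200 µM; higher means less KLF5 promoter-driven luciferase light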
# APP 5UTR inh = inhibitors of APP translation via 5'UTR reporter, primary screen, APP 5'UTR luciferase, SH-SY5Y cells; inhibition, % at 2 µM; 0.82% of 190,000 active; SH-SY5Y APP 5'UTR-luciferase reporter, luminescence;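 active means inhibition above a set limit, derived from the sample mean plus 3 SD, cut at about 45% in these data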
# * marks the source's active call; other numbers are inactive results; / = no result given. In the library only some 2.1% were active in any assay of this set; here they are far more common.
SMILES,aSyn 5UTR inh,BaF3 tox,Ba/F3 V617F tox,IEC-6 cytotox,KLF5 inhibitor,APP 5UTR inh
O=C(NCCc1ccc(Cl)cc1)C1CCC(CNc2nc(=S)[nH]c3ccccc23)CC1 (stereo unspecified),64.5*,8.3,0.5,-3.9,-20.7,-6.4
CSc1ncc(Cl)c(C(=O)Nc2ccc(C)c(C)c2)n1,16.2,/,/,2.5,-8.3,/
COCc1cc(C)nc2sc(C(=O)NN)c(-n3cccc3)c12,71.4*,6.3,0.7,-7.0,-32.5,6.4
CCC(C)NCC(=O)Nc1cc(S(=O)(=O)N(CC)c2ccccc2)ccc1Cl (stereo unspecified),-0.1,46.0*,7.3,-3.0,-1.3,2.9
Cc1cc([N+](=O)[O-])nn1CCCC(=O)Nc1cc(Cl)ccc1Cl,8.0,-1.6,-2.7,1.7,-12.9,0.7
O=C(NCc1ccccn1)c1cccc(NS(=O)(=O)c2ccccc2)c1,4.3,/,/,/,/,/
Cc1ccc(/C=C/S(=O)(=O)NCC(=O)OCC(=O)N2CC(=O)Nc3ccccc32)cc1,4.0,-1.9,-2.4,-13.1,3.6,/
Oc1[nH]c(N=C2N=c3ccccc3=N2)c2ccccc12,-59.8,6.3,21.0,77.0*,-81.0,/
CS(=O)(=O)c1ccc(Sc2nc3ccccc3s2)c([N+](=O)[O-])c1,-41.7,45.5*,65.6*,-2.6,1.4,18.7
Clc1ccc(Cn2c(/C=C/c3ccco3)nc3ccccc32)cc1,-12.7,27.0*,-2.3,3.8,-12.8,-9.8
O=C(Nc1ccc2oc(-c3ccncc3)nc2c1)c1ccccc1,-16.6,-0.2,-3.1,-1.7,-32.4,-0.9
COc1ccc2nc3cc(Cl)ccc3c(Nc3cc(CN4CCCC4)c(O)c(CN4CCCC4)c3)c2n1,104.4*,/,/,13.9,19.6,/
CCOc1ccccc1N(C)C(=O)C1CCN(S(=O)(=O)c2cccc3nonc23)CC1,-14.1,4.7,-2.1,-3.1,-22.7,62.9*
Cc1ccc(C(=O)C[n+]2cccc3cc(C)ccc32)cc1,1.4,70.0*,4.6,2.1,-11.0,10.5
Cc1cc(NC(=O)COc2ccc3ccccc3c2)no1,-15.5,/,/,-3.6,-35.4,/
COCCCNC(=O)c1c(N)n(-c2ccc3c(c2)OCO3)c2nc3ccccc3nc12,10.3,6.9,1.2,10.3,-4.2,10.2
COc1ccc(CCNC(=O)CSc2nnnn2-c2ccccc2)cc1,-15.3,-2.5,-4.2,-4.0,-15.1,47.6*
O=C(C[n+]1ccccc1)N/N=C/c1ccc(Cl)c(Cl)c1,-13.0,/,/,0.9,-19.3,/
N#CCCN(C(=O)COc1ccc(F)cc1Br)c1ccccc1F,9.4,1.4,-2.6,-2.6,19.6,-1.7
Clc1ccc2ccc3cccnc3c2n1,-5.8,/,/,2.5,-20.6,/
CCOC(=O)C1CCN(Cc2ccc(O)c3ncccc23)CC1,30.8,49.8*,81.7*,0.6,0.8,40.6
Cc1ccc(C(c2nnnn2C2CCCC2)N2CCc3ccccc32)cc1 (stereo unspecified),-59.7,40.0*,5.6,0.0,-11.0,-11.3
CCn1c(SCC(=O)Nc2ccccc2)nc2ccccc2c1=O,13.4,/,/,-4.4,-6.3,/
CCN(CC)c1ccc(/C=N/NC(=O)c2ccc3nc[nH]c3c2)c(O)c1,92.6*,1.7,7.8,-2.1,17.6,/
COc1ccc(CN2CCc3ccccc3C2)c(OC)c1,9.6,-3.9,-1.5,0.8,-2.9,/
SMILES,aSyn 5UTR inh,BaF3 tox,Ba/F3 V617F tox,IEC-6 cytotox,KLF5 inhibitor,APP 5UTR inh
C(=N\Nc1nc(Nc2ccccc2)nc(Nc2ccccc2)n1)/c1cccnc1,-23.3,11.7,-1.4,28.6*,6.6,-5.8
O=C(COC(=O)/C=C/c1ccccc1[N+](=O)[O-])NCC(F)(F)F,-29.4,7.1,3.5,0.5,-23.2,-6.2
c1ccc(-c2c[n+]3c(n2-c2ccccc2)SCC3)cc1,0.4,61.0*,65.6*,-1.0,-20.4,/
O=C(Nc1ccc([N+](=O)[O-])cc1)c1ccc(S(=O)(=O)N2CCCC2)cc1,12.5,/,/,-4.4,-14.5,/
CS(=O)(=O)NCCNC(=O)c1cc(OCC(F)(F)F)ccc1OCC(F)(F)F,-2.1,3.8,2.1,2.0,-15.9,78.0*
COc1ccc(CNC(=O)CSc2nnnn2-c2ccccc2)cc1,13.1,10.0,-0.6,-3.7,-27.5,-11.1
Cc1ccc(CNS(=O)(=O)c2ccccc2[N+](=O)[O-])cc1,-33.0,4.7,2.1,0.8,-21.0,14.1
O=C(CCCOc1ccccc1)N1CCCCC1,70.6*,4.7,1.7,-2.6,-43.6,-103.0
N=C(N)c1ccc(OCCCCCOc2ccc(C(=N)N)cc2)cc1,67.0*,53.0*,63.4*,-1.7,10.3,3.0
C=CCNC1=C(Cl)C(=O)c2ccccc2C1=O,2.0,1.0,0.4,26.7*,-26.4,-3.1
Clc1ccc(C[n+]2cc(-c3ccccc3)n3c2CCC3)cc1Cl,0.9,71.2*,85.3*,-5.4,-31.7,13.9
O=C(N/N=C/c1sc2ccccc2c1O)c1ccccc1,81.5*,5.9,-2.5,4.1,-18.2,52.6*
Cc1cc(Br)ccc1NC(=O)CN(C)C(=O)COc1cccc2c1OC(C)(C)C2,6.8,/,/,/,/,/
CCc1ccccc1NC(=O)CN(C)C(=O)Cn1ncc(Cl)c(Cl)c1=O,-62.6,2.7,3.2,9.1,-1.5,97.0*
COc1ccc(Br)cc1CNC(=O)C1CCN(C(=O)N(C)C)CC1,77.6*,3.5,-2.1,3.0,-0.6,-6.0
CCOc1ccccc1N1CCN(Cc2c(C)n(C)n(-c3ccccc3)c2=O)CC1,3.5,3.0,-0.2,-5.6,-31.8,4.2
Cc1cc(C)n(-c2nc3c(c(=O)[nH]c(=O)n3C)n2CC(O)COc2ccc(Cl)cc2Cl)n1 (stereo unspecified),73.2*,4.1,-4.0,2.2,-18.6,-2.9
C[C@@H](C(=O)CC(=O)OC(C)(C)C)[C@@H](O)c1c(F)cccc1Cl,-20.7,/,/,0.1,-6.1,/
CC#CCNCc1ccccc1,10.8,34.5*,2.4,-5.7,-42.3,-2.1
Cc1ccc(NC(=S)/N=C(\N)Nc2nc(C)c3cc(C)c(C)cc3n2)cc1C,17.6,38.0*,15.2,-1.0,-3.7,8.4
COc1ccc(-c2nc(N)ncc2Oc2ccccc2Br)c(O)c1,42.0,2.4,-2.1,0.3,-22.0,-3.1
CNc1ccccc1C(C)(C)c1cc(-c2cccc(Br)c2)no1,27.4,76.5*,62.4*,4.1,6.7,11.2
Oc1ccc2ccccc2c1/C=N/Nc1ccccc1,-41.8,0.9,-3.6,0.0,-20.7,-16.3
